The full list was thinned out, with hits kept by preference.
Tgondii IFNg = T. gondii growth inhibition with IFN-gamma, primary screen, cell-based; Toxoplasma gondii growth in IFN-gamma-treated host cells; active compounds read low; activity change, negative = inhibition, % (test concentration not listed); 69,000 compounds, 3.8% hits; AID 1259416, 2018; in the data active = activity change below about -70%, passing the limit was not always enough;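 also: host cells are HeLa cells infected with Toxoplasma gondii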
Numbers without * were called inactive; i = inactive.

SMILES	Tgondii IFNg
COCCN1CCOCC12CCN(C(=O)c1cn(C)cn1)CC2	4.8
COc1ccc2oc(C(=O)Nc3cc(C)nn3Cc3ccncc3)cc2c1	99.8
Cc1nc(N2CCCC(NC(=O)CCc3ccno3)C2)ncc1-c1ccno1 (centres undefined)	75.3
Cc1cc(C(=O)c2ccc(C(C)(C)C)cc2)c(N)s1	19.0
CC(C)c1cc(C(=O)NCc2nc(Cc3cccs3)no2)n(C)n1	-82.7*
CC(C)CNC(=O)C1Cn2ccnc2C2(CCN(C(=O)C3CCOCC3)CC2)O1 (centres undefined)	13.0
Fc1cnc(N2CCO[C@@H]3[C@H]2CC[C@H]3OCc2ccccn2)nc1	1.4
CCc1c(C)nc2cc(-c3cc(C)on3)nn2c1N1CCN(Cc2ccccn2)CC1	-85.2*
O=C(Nc1ccc2c(c1)OCO2)N1CCC(n2cc(-c3cccnc3)nn2)CC1	-0.8
O=C(CSc1nnc(CNc2ccc(F)cc2)o1)N1CCc2ccccc2C1	-81.0*
CCC1=N[C@@]2(CC[C@@H]3CN(c4ncc(F)cn4)C[C@H]32)C(=O)N1CCOC	3.2
CN(Cc1cc2n(n1)CCNC2)Cc1noc(C2CCC2)n1	-3.6
CCC(CC)n1nc(C)cc1NC(=O)c1cnc(-c2cccnc2)nc1	-4.8
CC(C)C[C@H](NC(=O)[C@@H](O)[C@H](N)Cc1ccccc1)C(=O)O	10.1
CCOc1ccc(-c2cnc(-c3cnc(CC)nc3)[nH]2)cc1	-11.7
CCCc1nc(NCc2nnnn2-c2ccccc2)c2cnn(C)c2n1	-9.3
COc1ccccc1CNC(=O)CC1N=C2c3ccccc3N=C(SCc3cc(=O)n4cc(Cl)ccc4n3)N2C1=O (centres undefined)	-24.3
Cc1cc(C)n(-c2ncc(S(=O)(=O)C(C)(C)C)c(N)n2)n1	59.8
C=C1/C(=C\C=C2/CCC[C@]3(C)[C@@H]([C@H](C)CC[C@@H](O)C(C)C)CC[C@@H]23)C[C@@H](O)C[C@@H]1O	0.9
COc1cc(-c2cnc(N)cn2)cc(OC)c1OC	7.7
COc1ccc(-c2nc(Cn3c(=O)c4cccnc4n(-c4ccccc4)c3=O)c(C)o2)cc1OC	8.9
CCn1c(=O)c2ccccc2n(CC(=O)Nc2c(C)cccc2C)c1=O	-13.6
O=C1CCCN1CCC1CCCCN1C(=O)Nc1cc(F)ccc1F (centres undefined)	-6.5
NC1CCCN(C(=O)c2ccc3n[nH]nc3c2)CC1 (centres undefined)	2.6
CC(C)(C)C1CCC(CC2C(=O)C(=O)c3ccccc3C2=O)CC1 (centres undefined)	-86.3*
SMILES	Tgondii IFNg
O=C(c1ccc[nH]1)N1CCC2(CC1)C(=O)NCC2c1ccccc1 (centres undefined)	1.5
O=C(NCCc1csc(-c2cccc(F)c2)n1)c1ccccc1F	-21.6
O=C(CN1CCC2(CCC1=O)NC(=O)c1ccccc1N2)NCc1ccc2c(c1)OCO2 (centres undefined)	-12.8
O=C(c1cccs1)N1C[C@@H]2OCCN(c3ncccn3)[C@H]2C1	-0.7
Cc1noc(C)c1NC(=O)Nc1ccc2c(c1)C(=O)N([C@@H](C)CO)C[C@@H](C)[C@H](CN(C)S(=O)(=O)c1cccs1)OCCCC[C@@H](C)O2	i
CCC(C)NC(=O)Cn1ncc2c(N3CCCCC3)ncnc21 (centres undefined)	207.8
c1ccc2c(c1)n1cnnc1c1nncn21	0.8
CCOc1ccccc1-c1nc(Cn2nnc(C(=O)Nc3cc(C)cc(C)c3)c2C)c(C)o1	56.1
Cc1nn(-c2ccccc2)nc1C(=O)Nc1nc(-c2ccc(F)c(F)c2)cs1	16.4
Cc1cc(/C(=C\Nc2ccc(Cl)cc2)C(=O)Nc2ccc(Cl)cc2)on1	25.3
CCc1cn[nH]c1C1CCCN(C(=O)c2nnc3nc(C)ccn23)C1 (centres undefined)	-37.7
CN([NH2+][O-])C(=O)N[C@@H]1[C@@H](O)[C@H](O)[C@@H](CO)O[C@@H]1O	14.0
CO[C@H]1CN(C)C(=O)c2cc(NS(=O)(=O)c3cccc(Cl)c3)ccc2OC[C@@H](C)NC[C@H]1C	-60.8
C=CC(=O)Nc1cccc(OC)c1	16.9
Cc1noc(C)c1NC(=O)Nc1ccc2c(c1)C(=O)N([C@H](C)CO)C[C@@H](C)[C@H](CN(C)S(=O)(=O)c1cccs1)OCCCC[C@H](C)O2	442.3
O=C(NC(=S)Nc1ccc2c(c1)CCC2)c1ccccc1	-4.7
Cc1nc2c(c(=O)n1C)CCN(C(=O)Cc1c[nH]c3ccccc13)CC2	7.5
Cc1cc(C(C)(C)CC(C)(C)C)ccc1OCCOCC[N+](C)(C)Cc1ccccc1	-84.7*
Cc1ccc2[nH]c3c(=O)n(CC(=O)NCc4ccccn4)cnc3c2c1	15.9
CC(C)CC(=O)NCCc1csc(-c2ccc(F)cc2)n1	31.4
NC(=O)c1cc(-c2ccnc3[nH]ccc23)ccc1Cl	-88.7*
CCC(C)N(Cc1cccc(Cl)c1)C(=O)c1ccc(C#CC(C)(C)O)o1 (centres undefined)	7.1
O=C(c1cc2cccnc2n(Cc2ccc(Cl)cc2)c1=O)N1CCN(c2ccc(F)cc2)CC1	-97.7*
COc1cccc(CNC(=O)COc2c(C)ccc(C)c2C)c1OC	10.1
COc1ccc(OC)c(CNC(=O)Cn2ncc3c(N4CCC(C)CC4)ncnc32)c1	261.4
SMILES	Tgondii IFNg
CCS(=O)(=O)N1C[C@@H]2OCCN(CCN3CCCC3)[C@H]2C1	7.3
CC(C)CCn1c(=O)n(CC2CCCN(C)C2)c2cc(C(=O)O)cnc21 (centres undefined)	40.1
CN(C)CCOCC12CCCOC1CCN(C(=O)c1cccn1C)C2 (centres undefined)	-48.0
C=CCN1C(=O)CC2(CCN(C(=O)c3cnc(C)cn3)CC2)c2ccccc21	6.4
C=CC(=O)Nc1cccc(Nc2nc(Nc3ccc(N4CCN(C(C)=O)CC4)cc3OC)ncc2C(F)(F)F)c1	1.8
Cc1cc(C)c2c(=O)n(Cc3nc(-c4cccc(Cl)c4)oc3C)c(=O)n(Cc3ccco3)c2n1	10.6
Cc1oc(-c2ccc3ccccc3c2)nc1CN1CCN(S(N)(=O)=O)CC1	36.2
CC(C)n1c(C(=O)NCCCN2CCOCC2)cc2c1c1ccccc1n2C	-13.0
Oc1c(Cl)cc(Cl)c2cccnc12	-82.9*
O=S(=O)(NCC1(O)CCCNCC1)c1ccc(-c2ccccn2)s1 (centres undefined)	9.2
CCO[C@H]1CN(S(=O)(=O)c2cccnc2)[C@H]2CCCO[C@@H]12	-4.3
Cc1ccc(C(=O)NCCc2sc(-c3ccc(F)cc3)nc2C)cc1	-57.8
Cn1ccnc1CN1CC[C@@](C)(O)[C@@H](Cc2ccccc2)C1	3.4
Cc1ccc(S(=O)(=O)Nc2ccc3c(c2)CCC(=O)N3CC(C)C)c(C)c1	-85.9*
CCn1c(SC(C)C(=O)Nc2c(C)cccc2C)nnc1-c1ccccc1 (centres undefined)	16.5
Cc1ccc2c(CC(=O)NCCC3CN(C)CCO3)coc2c1 (centres undefined)	0.3
CCOc1ccccc1NC(=O)CC(=O)N1CC=CC1C(C)C (centres undefined)	2.5
Cc1cccc2[nH]c(CN(C)C(=O)c3cn(CC4CCCNC4)nn3)nc12 (centres undefined)	-4.3
c1ccc(OC2COC3(CCN(Cc4cccs4)CC3)C2)cc1 (centres undefined)	-33.2
COc1ccc(-c2cnc(N)cn2)cc1Cl	-87.7*
Cc1ccc(Nc2nc(C(=O)NCc3cccnc3)nc3ccccc23)cc1	-81.7*
CCn1c(SCc2nc(-c3ccc(Cl)cc3)oc2C)nc2c(=O)[nH]cnc21	8.8

Source: PubChem BioAssay
